Experimental data reported in PubChem BioAssay AID1159580 (chemical genetic matrix, 2015).
The campaign covered roughly 5,500 compounds. About 2,000 (36%) were called active. Another 18% or so got no clear call; they are omitted. Cut-off read from the data, not from the text of the source: active = normalized growth mostly below about 0.91 (no sharp cut-off); inconclusive = no clear call, values can overlap the other calls; inactive = mostly above about 0.92. The list shows a part of the results.

Assay: chemical genetic growth profiling, strain panel (AID 1159580);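 note: tested at 20 µM; growth read once vehicle control cultures reached saturation at 30 °C; 1 = growth at the plate median or of vehicle wells; lower values mean less growth of the strain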
Conditions: growth OD

Measured: normalized growth

C[C@@H]1O[C@@H](O[C@H]2[C@@H](Oc3cc(O)c4c(c3)O[C@H](c3ccc(O)cc3)CC4=O)O[C@H](CO)[C@@H](O)[C@@H]2O)[C@H](O)[C@H](O)[C@H]1O
inactive: S. cerevisiae deletion strains, locus YJR075W, strain HOC1, hits give low values 0.996 | S. cerevisiae deletion strains, locus YKL009W, strain mrt4, hits give low values 0.997 | S. cerevisiae deletion strains, locus YKL068W, hits give low values 1 | S. cerevisiae deletion strains, locus YKL085W, strain MDH1 (second series), hits give low values 0.996 | S. cerevisiae deletion strains, locus YKL085W, strain MDH1, hits give low values 0.996 | S. cerevisiae deletion strains, locus YKL160W, strain elf1, hits give low values 0.971 | S. cerevisiae deletion strains, locus YKL190W, strain CNB1, hits give low values 1 | S. cerevisiae deletion strains, locus YKR001C, strain vps1, hits give low values 1.01 | S. cerevisiae deletion strains, locus YKR026C, strain gcn3, hits give low values 0.996 | S. cerevisiae deletion strains, locus YKR091W, strain srl3, hits give low values 0.969 | S. cerevisiae deletion strains, locus YLL001W, strain dnm1, hits give low values 0.952 | S. cerevisiae deletion strains, locus YLL026W, hits give low values 0.974 | S. cerevisiae deletion strains, locus YLL041C, strain sdh2, hits give low values 0.983 | S. cerevisiae deletion strains, locus YLR027C, strain aat2, hits give low values 0.967 | S. cerevisiae deletion strains, locus YLR039C, strain RIC1, hits give low values 0.97 | S. cerevisiae deletion strains, locus YLR058C, strain SHM2, hits give low values 0.977 | S. cerevisiae deletion strains, locus YLR102C, strain apc9, hits give low values 1 | S. cerevisiae deletion strains, locus YLR113W, strain HOG1, hits give low values 0.969 | S. cerevisiae deletion strains, locus YLR221C, strain rsa3, hits give low values 0.957 | S. cerevisiae deletion strains, locus YLR258W, strain gsy2, hits give low values 0.981 | S. cerevisiae deletion strains, locus YLR262C, strain YPT6 (second series), hits give low values 0.979 | S. cerevisiae deletion strains, locus YLR262C, strain YPT6, hits give low values 0.969 | S. cerevisiae deletion strains, locus YLR268W, strain sec22, hits give low values 1.01 | S. cerevisiae deletion strains, locus YLR320W, strain mms22, hits give low values 0.969 | S. cerevisiae deletion strains, locus YLR330W, strain CHS5, hits give low values 0.99 | S. cerevisiae deletion strains, locus YLR342W, strain FKS1 (second series), hits give low values 1.03 | S. cerevisiae deletion strains, locus YLR342W, strain FKS1, hits give low values 0.98 | S. cerevisiae deletion strains, locus YLR357W, strain rsc2, hits give low values 0.956 | S. cerevisiae deletion strains, locus YLR370C, strain arc18, hits give low values 0.981 | S. cerevisiae deletion strains, locus YLR371W, strain rom2, hits give low values 0.997 | S. cerevisiae deletion strains, locus YLR384C, strain iki3, hits give low values 0.963 | S. cerevisiae deletion strains, locus YLR418C, strain cdc73, hits give low values 1.03 | S. cerevisiae deletion strains, locus YML016C, strain PPZ1, hits give low values 0.984 | S. cerevisiae deletion strains, locus YML032C, strain rad52, hits give low values 0.996 | S. cerevisiae deletion strains, locus YML120C, strain ndi1, hits give low values 0.953 | S. cerevisiae deletion strains, locus YML124C, strain tub3, hits give low values 0.993 | S. cerevisiae deletion strains, locus YMR058W, strain fet3, hits give low values 0.972 | S. cerevisiae deletion strains, locus YMR078C, strain ctf18, hits give low values 0.993 | S. cerevisiae deletion strains, locus YMR125W, strain sto1, hits give low values 0.941 | S. cerevisiae deletion strains, locus YMR129W, hits give low values 0.974 | S. cerevisiae deletion strains, locus YMR205C, strain PFK2, hits give low values 0.962 | S. cerevisiae deletion strains, locus YMR223W, strain ubp8, hits give low values 0.991 | S. cerevisiae deletion strains, locus YMR231W, strain pep5, hits give low values 0.983 | S. cerevisiae deletion strains, locus YMR263W, strain SAP30, hits give low values 0.987 | S. cerevisiae deletion strains, locus YMR307W, strain GAS1, hits give low values 1.04 | S. cerevisiae deletion strains, locus YNL067W, strain RPL9B, hits give low values 1 | S. cerevisiae deletion strains, locus YNL071W, strain lat1, hits give low values 0.979 | S. cerevisiae deletion strains, locus YNL128W, strain TEP1, hits give low values 0.975 | S. cerevisiae deletion strains, locus YNL153C, strain GIM3, hits give low values 0.981 | S. cerevisiae deletion strains, locus YNL183C, strain NPR1, hits give low values 0.92 | S. cerevisiae deletion strains, locus YNL209W, strain ssb2, hits give low values 0.971 | S. cerevisiae deletion strains, locus YNL233W, strain BNI4, hits give low values 0.991 | S. cerevisiae deletion strains, locus YNL248C, strain rpa49, hits give low values 0.977 | S. cerevisiae deletion strains, locus YNL250W, strain rad50, hits give low values 0.982 | S. cerevisiae deletion strains, locus YNL271C, strain bni1, hits give low values 0.999 | S. cerevisiae deletion strains, locus YNL298W, strain CLA4, hits give low values 1 | S. cerevisiae deletion strains, locus YNL307C, strain MCK1, hits give low values 1 | S. cerevisiae deletion strains, locus YNL322C, strain KRE1 (second series), hits give low values 0.951 | S. cerevisiae deletion strains, locus YNL322C, strain KRE1, hits give low values 0.987 | S. cerevisiae deletion strains, locus YNR049C, strain mso1, hits give low values 0.961 | S. cerevisiae deletion strains, locus YNR052C, strain pop2, hits give low values 0.998 | S. cerevisiae deletion strains, locus YOL006C, strain TOP1, hits give low values 0.962 | S. cerevisiae deletion strains, locus YOL012C, strain htz1 1.14 | S. cerevisiae deletion strains, locus YOL147C, strain pex11, hits give low values 1 | S. cerevisiae deletion strains, locus YOR001W, strain rrp6, hits give low values 0.998 | S. cerevisiae deletion strains, locus YOR061W, strain CKA2, hits give low values 0.967 | S. cerevisiae deletion strains, locus YOR069W, strain VPS5, hits give low values 0.99 | S. cerevisiae deletion strains, locus YOR070C, strain gyp1, hits give low values 0.981 | S. cerevisiae deletion strains, locus YOR080W, strain dia2, hits give low values 0.967 | S. cerevisiae deletion strains, locus YOR083W, strain WHI5, hits give low values 0.947 | S. cerevisiae deletion strains, locus YOR106W, strain vam3, hits give low values 0.954 | S. cerevisiae deletion strains, locus YOR136W, strain idh2, hits give low values 0.999 | S. cerevisiae deletion strains, locus YOR144C, strain elg1, hits give low values 1 | S. cerevisiae deletion strains, locus YOR184W, strain ser1, hits give low values 0.991 | S. cerevisiae deletion strains, locus YOR231W, strain MKK1, hits give low values 0.98 | S. cerevisiae deletion strains, locus YOR265W, strain rbl2, hits give low values 0.983 | S. cerevisiae deletion strains, locus YOR270C, strain vph1, hits give low values 0.915 | S. cerevisiae deletion strains, locus YOR290C, strain snf2, hits give low values 0.919 | S. cerevisiae deletion strains, locus YOR316C, strain cot1, hits give low values 0.992 | S. cerevisiae deletion strains, locus YPL051W, strain arl3, hits give low values 0.987 | S. cerevisiae deletion strains, locus YPL055C, strain LGE1, hits give low values 0.973 | S. cerevisiae deletion strains, locus YPL078C, strain atp4, hits give low values 0.968 | S. cerevisiae deletion strains, locus YPL106C, strain sse1, hits give low values 0.942 | S. cerevisiae deletion strains, locus YPL240C, strain hsp82, hits give low values 0.973 | S. cerevisiae deletion strains, locus YPL241C, strain CIN2, hits give low values 0.991 | S. cerevisiae deletion strains, locus YPL256C, strain CLN2, hits give low values 0.998 | S. cerevisiae deletion strains, locus YPR119W, strain clb2, hits give low values 1 | S. cerevisiae deletion strains, locus YPR141C, strain kar3, hits give low values 0.992 | S. cerevisiae deletion strains, locus YPR163C, strain tif3, hits give low values 1 | S. cerevisiae deletion strains, locus YPR167C, strain met16, hits give low values 0.998 | S. cerevisiae deletion strains, strain wtn01, hits give low values 0.997 | S. cerevisiae strains, strain wild type, hits give low values 0.98
